# Potency and affinity values are given separately. Inconclusive results are not listed. Entries that show only a call come without a potency. Calls of active or inactive are those of the source.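 How the source made its calls: active means every test run gave an active call, each with a potency at or below twice the top valid dose; inconclusive means test runs disagree, or curve fits are weak or unclear; inactive means every test run inactive, including wrong-way signal.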
# Assay: C2C12 myoblast ATP-based viability loss, dose response, cytotoxicity control for HRAS target identification, cell-based, CellTiter-Glo ATP luminescence, 8/24/48 h, dry powder (AID 720603)
compound,measurement,value
Cc1onc(C(=O)N2CCN(C(c3ccncc3)c3ccncc3)CC2)c1[N+](=O)[O-],outcome,inactive

# Reference: PubChem BioAssay AID720603 (Broad Institute, 2013)
